High-throughput results as filed in PubChem BioAssay.
The entries come from a sample that favours hits as a whole.
Eya2 inh – blocks the phosphatase activity of human Eya2 | AID 488837 | recombinant Eya2, OMFP fluorescence dephosphorylation (OMFP is methylfluorescein phosphate) | O00167 | Potency, µM (highest dose often 76.9 µM), for inactives: at the top dose activity, negative = inhibition, usual class: inhibitors | 0.006% of 330,000 active; also: % is scaled to controls: 0 for no effect and ±100 for the full control effect
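Eya2 (0.2 uM) preincubated 10 min at ambient with compound, then OMFP substrate added at 50 uM; 10 min reaction in 50 mM HEPES pH 7.5, 50 mM NaCl, 5 uM MgCl2, 0.05% BSA, 1 mM DTT. Fluorescence read at Ex 485/Em 525 nm.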
ClpP mod – qHTS Assay for Activators of ClpP; ATP-dependent Clp protease proteolytic subunit (Bacillus subtilis (strain 168)), P80244; purified B. subtilis ClpP, FRET peptide cleavage, 20 min; Potency, µM (highest dose often 57.5 µM), for inactives: at the highest dose activity change, negative = active; 1.9% of 340,000 active; AID 651965, 2013; active = well fitted falling curve with a large enough effect; inconclusive = small, poorly fitted or top-dose-only effect; inactive = no such curve, though single readings can be large or run the other way; also: the source files actives as falling curves though it sought activators and does not explain the sign; nearly all actives have a fitted effect of over 65% in size
Target sequence (P80244 whole entry, looked up): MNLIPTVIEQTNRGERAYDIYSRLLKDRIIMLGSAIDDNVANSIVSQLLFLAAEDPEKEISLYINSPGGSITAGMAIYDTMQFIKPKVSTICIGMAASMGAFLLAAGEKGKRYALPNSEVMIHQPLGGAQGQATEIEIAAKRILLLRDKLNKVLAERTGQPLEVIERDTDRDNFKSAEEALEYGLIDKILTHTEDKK
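Buffer: 100 mM Tris/HCl pH8, 100 mM KCl, 0.05% low protease BSA, 2.5% glycerol, 0.01% Tween-20. ClpP 10 microg/mL final; 20 min RT; delta FRET normalized to ADEP and DMSO controls.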
p53 reactivation – re-activators of mutant p53. 0.063% of 320,000 active. H1299 p53-A138V BP100-luciferase reporter, luminescence, 24 h. AID 504706. Potency, µM (titrated, usually from 92.2 µM), without a hit: at the top dose activity change, positive = activation, actives largely listed as activators; also: % of control where 0% means no effect; nearly all actives have a fitted effect of over 45% in size
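H1299 (p53-null), stable ts p53-A138V + BP100-Luc; 1000 cells/well, Opti-MEM/10% FBS; cpd 4 pt, 1:5; 24 h, 37 deg C, 5% CO2; detection reagent 10 min RT; luminescence.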
USP2a block – inhibitors of human ubiquitin-specific protease USP2a | O75604 | USP2 core, Ub-CHOP2 coupled fluorogenic reporter, 485/531 | 0.01% of 330,000 active | Potency, µM (top dose mostly 38.3 µM), for inactives: at the top dose activity change, negative = inhibition, most hits filed as inhibitors;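 also: plate controls were DMSO wells for no effect and full inhibition by NEM control for full effect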
Target sequence (O75604 whole entry, looked up): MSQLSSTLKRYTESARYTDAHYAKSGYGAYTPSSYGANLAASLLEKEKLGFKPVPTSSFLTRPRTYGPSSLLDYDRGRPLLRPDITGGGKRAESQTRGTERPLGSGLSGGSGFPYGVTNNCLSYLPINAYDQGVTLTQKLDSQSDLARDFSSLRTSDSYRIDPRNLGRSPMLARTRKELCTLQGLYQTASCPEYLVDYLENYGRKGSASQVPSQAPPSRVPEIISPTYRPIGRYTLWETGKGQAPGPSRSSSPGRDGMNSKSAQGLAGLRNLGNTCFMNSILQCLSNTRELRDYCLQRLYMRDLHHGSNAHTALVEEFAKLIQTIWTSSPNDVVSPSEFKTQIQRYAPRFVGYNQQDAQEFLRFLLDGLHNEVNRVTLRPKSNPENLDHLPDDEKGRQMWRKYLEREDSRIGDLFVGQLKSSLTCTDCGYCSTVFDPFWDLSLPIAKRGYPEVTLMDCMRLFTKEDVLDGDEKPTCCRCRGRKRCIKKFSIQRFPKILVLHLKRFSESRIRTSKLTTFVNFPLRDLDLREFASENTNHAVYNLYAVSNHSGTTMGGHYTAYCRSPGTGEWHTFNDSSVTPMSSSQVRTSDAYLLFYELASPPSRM
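USP2 core (10nM final) preincubated 30min RT with compound in 20mM Tris-HCl pH 8.0, 2mM CaCl2, 2mM beta-mercaptoethanol, 0.05% CHAPS; 25nM Ub-CHOP2 plus 25nM reporter substrate added, fluorescence (Ex485/Em531) read after 60min.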
a7 integrin act – activates integrin-mediated alleviation for muscular dystrophy. AID 624291. Potency, µM (top dose mostly 38.3 µM), for the others: at the top dose activation, hits mostly activators. 0.064% of 350,000 active. alpha7betagal myoblasts, beta-gal FDG fluorescence, 48 h;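 also: 100% = response of the positive control SU9516; nearly all actives have a fitted effect of over 60% in size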
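alpha7betagal+/- myoblasts (passage 13, 250/well) treated 48 h at 37C with compounds at 1:260 dilution of DMSO stock. Lysed, then beta-galactosidase activity read as FDG fluorescence (ex 480/em 540) after 30 min, with pre-read for autofluorescence.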
MmCpn inh – blocks the Methanococcus maripaludis chaperonin Mm-Cpn; purified Mm-Cpn ATPase, ADP Transcreener TR-FRET; Potency, µM (series often up to 76.9 µM), inactives show top-dose activity, negative = inhibition, hits mostly inhibitors; 0.031% of 330,000 active; AID 504842; also: % is scaled to controls: 0 for no effect and ±100 for the full control effect; nearly all actives have a fitted effect of over 80% in size
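ATPase read-out: TR-FRET ADP immunoassay (anti-ADP Eu cryptate vs ADP-d2), ex 320 nm, em 590/665 nm; signal drops as ADP forms. Enzyme 25 nM, ATP 10 uM, 30 min at 37°C after 10 min compound preincubation.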
ClpP validation – inhibits B. subtilis ClpP protease, hit validation; purified B. subtilis ClpP, FRET-FV substrate cleavage, 20 min; Potency, µM (doses to about 57.5 µM), for inactives: top-dose activity change, negative = inhibition, usual class: inhibitors; 40% of 470 active; AID 743245; shares compounds with ClpP mod; also: % is scaled to controls: 0 for no effect and ±100 for the full control effect; nearly all actives have a fitted effect of over 70% in size
* hit, by the source's call; ? = inconclusive; nt = not tested or not shown; [ ] = remark or other dose. Unless noted, calls follow the shape of the dose curve; as a rule, active = well fitted curve in the direction sought with a large enough effect; inconclusive = small, poorly fitted or top-dose-only effect, or another doubt; inactive = no such curve, though single readings can be large; an effect the other way counts as inactive or inconclusive. Potency is read from the fitted curve at half-maximal effect.

SMILES	Eya2 inh	ClpP mod	p53 reactivation	USP2a block	a7 integrin act	MmCpn inh	ClpP validation
CCOc1cc(C2NN=C(c3ccccc3)S2)ccc1OCc1ccccc1Cl (centres undefined)	-15%	3.5µM*	19%	0%	-4%	0%	?
CC(=O)Nc1ccc(-c2cc(-c3ccc(NC(C)=O)cc3)nc(-c3ccccc3)n2)cc1	4%	7.9µM*	0%	0%	5%	-15%	24µM*
COc1ccc(C)cc1S(=O)(=O)NC1CCCCC1C (centres undefined)	-29%	209%	-4%	0%	23%	-3%	-1%
Cc1cccnc1NC(=O)c1ccc(S(=O)(=O)N2CCCCC2)cc1	1%	3.5µM*	-8%	0%	15%	1%	0%
CN(N=O)c1ccc2c(c1)Cc1ccccc1-2	nt	0%	nt	nt	nt	nt	nt
CCOC(=O)c1oc2ccccc2c1NC(=O)COc1cccc(OC)c1	14%	48%	-1%	1%	10%	1%	19µM*
COc1ccc(-c2nn(C)c3sc(C(=O)Nc4cc(OC)c(OC)c(OC)c4)cc23)cc1OC	nt	-24%	nt	nt	nt	nt	nt
Cc1ccc(CNc2ccc3c(c2)ncn3C(C)(C)C)cc1	-2%	3%	?	-1%	-49%	-4%	nt
Cc1ccc(C)c(NC(=O)CN(C)C(=O)c2ccc(-c3ccc(Cl)cc3)o2)c1	20%	nt	3%	-2%	-32%	2%	nt
O=c1[nH]c(NCCO)nc2c1C1(CCCC1)Cc1ccccc1-2	2%	32%	-2%	4%	-20%	2%	nt
N#Cc1c(NCc2ccccc2)ccnc1NCc1cccnc1	9%	-8%	-13%	1%	0%	4%	nt
COc1cccc(CNC(=O)c2ccc(NC(=O)N3CCCCc4ccccc43)cc2)c1OC	nt	4%	nt	nt	nt	nt	nt
c1ccc(Oc2cc(-n3cncn3)ncn2)cc1	-5%	2.8µM*	?	0%	5%	1%	0%
COc1ccc2cc3cc(C(=O)Nc4ccccc4C)oc3nc2c1	nt	39%	nt	nt	nt	nt	15µM*
COCCCn1c(C(=O)NCCN2CCOCC2)cc2c(=O)n3cccc(C)c3nc21	-9%	3.2µM*	-11%	0%	15%	-2%	24µM*
Cc1nn(-c2ccccc2)c2sc(C(=O)n3cccn3)cc12	-9%	?	9%	0%	15%	-8%	nt
COc1cccc2c3c(c(C)nc12)CC(C)O3 (centres undefined)	-6%	7.9µM*	14%	0%	-17%	-1%	7.7µM*
NC(=S)c1ccc[n+]([C@@H]2O[C@@H](COP(=O)([O-])OP(=O)(O)OC[C@H]3O[C@@H](n4cnc5c(N)ncnc54)[C@H](OP(=O)(O)O)[C@@H]3O)C(O)C2O)c1 (some centres undefined)	4%	nt	nt	nt	nt	nt	nt
COC(=O)c1c(NC(=O)CS(=O)(=O)c2ccc(C)cc2)sc2c1CCCCC2	nt	-10%	nt	nt	nt	nt	nt
CCC1(C)Cc2ccccc2-c2nc3n(c(=O)c21)CCS3 (centres undefined)	-4%	?	-6%	-1%	9%	-7%	nt
O=C(Nc1ccccc1)c1ccc(-n2nncc2-c2ccccc2)cc1	nt	12%	nt	nt	nt	nt	nt
CCOc1ccc(N(C(=O)CNC(=O)c2ccco2)C(C(=O)NC2CCCC2)c2ccco2)cc1 (centres undefined)	6%	3.2µM*	26%	0%	-46%	0%	0%
Cc1ccc(Cn2ccc(-c3cnc(-c4ccccc4)s3)n2)cc1	-11%	-22%	28%	2%	-16%	-7%	nt
Cn1nc(-c2ccncc2)nc2c(=O)n(C)c(=O)nc1-2	nt	2%	nt	nt	nt	nt	nt
CCOC(=O)c1[nH]c2ccccc2c1NC(=O)c1cc(OCC)c(OCC)c(OCC)c1	nt	45%	nt	nt	nt	nt	12%
SMILES	Eya2 inh	ClpP mod	p53 reactivation	USP2a block	a7 integrin act	MmCpn inh	ClpP validation
Cc1ccc(C)c(OCCCC(=O)NC2CCCCC2)c1	-15%	3.2µM*	nt	0%	7%	-1%	0%
Oc1ccc(/C=C/c2ccc(/C=C/c3ccc(O)cc3)c(Br)c2)cc1	-6%	nt	nt	nt	nt	nt	-19%
CCOc1ccc(NC(=O)c2ccc(NC(=O)N3CCSc4ncccc43)cc2)cc1	nt	-9%	nt	nt	nt	nt	nt
COc1ccccc1NC(=O)c1oc2ccccc2c1NC(=O)c1ccco1	15%	148%	7%	1%	8%[7.66 µM]	-1%	22µM*
CC(C)(C)OC(=O)N1CCC(c2c(C(=O)N3CCN(c4ccccn4)CC3)cnn2-c2cccc(F)c2)CC1	nt	-13%	nt	nt	nt	nt	nt
CCc1cccc(C)c1NC(=O)CN(C)S(=O)(=O)c1cccc2nsnc12	nt	1%	nt	nt	nt	nt	nt
Cc1ccc(-c2cc3nc(-c4ccccc4)cc(N4CCOCC4)n3n2)cc1	-20%	8.9µM*	8%	-6%	14%	-2%	34µM*
Cc1ccc(NC(=O)COC(=O)COc2ccc3ccc(=O)oc3c2)cc1[N+](=O)[O-]	4%	104%	-2%	0%	-1%	1%	19µM*
Cc1ccc(-c2cc(C(=O)NCc3ccccc3Cl)c3ccccc3n2)cc1C	nt	4.5µM*	nt	nt	nt	nt	27µM*
CSc1cccc(NC(=O)c2ccc3c(c2)c(C)c(C)n3Cc2ccc(F)cc2)c1	nt	7.1µM*	nt	nt	nt	nt	27µM*
O=C(NCCCN1CCOCC1)c1ccc(Br)cc1Br	4%	nt	3%	3%	nt	-4%	nt
O=C(O)C1CCCCC1C(=O)NCc1cn2ccccc2n1 (centres undefined)	21%	5%	-5%	-1%	-7%	2%	nt
CN1CCN(c2ccc(NC(=O)c3ccc(-c4ccc(Br)cc4)o3)cc2)CC1	-13%	nt	-8%	0%	-59%	1%	nt
CC(=O)N1CCC2(CC1)CC(=O)c1cc(OCC(=O)N3CCCC3)ccc1O2	9%	4%	5%	-1%	30%	-2%	nt
CCN(CC)c1ccc2c(C)c(CO)c(=O)oc2c1	-1%	nt	10%	3%	-5%	0%	nt
CCN(CC)c1ccc(/C=C/c2ccncc2)cc1	nt	-1%	nt	nt	nt	nt	nt
Cc1ccc(CNC(=O)c2sc3nc[nH]c(=O)c3c2C)cc1	nt	5%	nt	nt	nt	nt	nt
Cc1ccc(C(=O)OCC(=O)Nc2c(C)nn(-c3ccccc3)c2C)c(O)c1	nt	-2%	nt	nt	24%	nt	nt
